# aDG glyco up – activators of alpha-DG glycosylation, primary screen, uHTS, Pro5-aDG cells, AlphaScreen | AID 624168, 2012 | 360,000 tested, 0.22% active | activation, % at 10 µM | alpha-DG glycosylation AlphaScreen (IIH6); 0% Pro5, 100% B10-LARGE cell signal;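 active = activation of at least 8% versus controls, or a plate z-score of at least 8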;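 note: Pro5 are CHO cells carrying HIG-tagged alpha-DG that lacks glycosylation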
# Glyco luc inh – increase of ERlucT glycosylation luciferase signal, primary screen, N-linked glycosylation inhibitor project, D54 ERlucT cells, luminescence, set 2; reporter increase, % at 12.5 µM; 360,000 tested, 0.23% active; D54 ERlucT glycosylation luciferase reporter, 24 h; percent of 100 nM tunicamycin response; AID 588692, 2011;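 active = mean luciferase reporter signal, scaled so untreated is 0 and the glycosylation-blocking control 100, at or above a set limit in every replicate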;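 note: luciferase carries N-glycosylation sites so blocking glycosylation raises the light; 0% = median of neutral control wells and 100% = median of 100 nM tunicamycin wells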
# Cardio protect – cardioprotection against H2O2-induced cell death, primary screen, uHTS, H9c2 cells, ATPLite luminescence | 360,000 tested, 0.63% active | protection from H2O2 cell death, % at 20 µM | AID 588492, 2011 | H9c2 cardiomyocytes, H2O2 injury protection, 2 h;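 active = compounds giving at least 50% protection of heart cells from peroxide-induced death in the single-dose screen, raw or plate-pattern-corrected value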;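 note: 0% = DMSO wells with peroxide and 100% = DMSO wells without peroxide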
# Vif inh – HIV Vif self-association inhibitors, primary screen, imaging, HEK293T, single point; AID 602346, 2012; inhibition, % at 7.49 µM; HEK293T cells, Vif self-association by quenched fluorescence, 24 h; 340,000 tested, 0.35% active; in the data active = inhibition above about 50%, passing the limit was not always enough
# ARNT-TACC3 inh – disruptors of ARNT/TACC3 protein interaction, primary screen, biochemical, AlphaScreen, single concentration; inhibition, % at 9.99 µM; AlphaScreen His-ARNT PAS-B/GST-TACC3 binding, luminescence; TACC3 fragment carries E629A point mutation; 390,000 tested, 0.66% active;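 active = mean inhibition of replicates at least 50% and at least half of replicates each reaching 50%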;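 note: 0% = complete ARNT plus TACC3 wells and 100% = ARNT alone without TACC3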
# Starred values were filed as active, the others as inactive; i = inactive; x = no result shown; ! = a repeat was not active. Most compounds without a hit are left out; they make up all but 1.7% or so of the library.
SMILES,aDG glyco up,Glyco luc inh,Cardio protect,Vif inh,ARNT-TACC3 inh
CN(C)c1ccc(C(O)Cc2nc3ccccc3n2C)cc1 (configuration not stated),-0.1,-10.9,-6.1,120.3*,-4.4
CC(C)(C)c1ccc(C(=O)N2CCNCC2)cc1,0.2,0.8,3.9,7.7,0.5
C[C@H](NC(=O)C[C@H]1CC[C@H]2[C@@H](COC[C@H](O)CN2Cc2ccc(C(F)(F)F)cc2)O1)c1ccccc1,x,x,x,x,4.9
C[C@@H]1CN([C@@H](C)CO)C(=O)c2cc(NC(=O)Nc3ccc4c(c3)OCO4)ccc2O[C@H]1CN(C)S(=O)(=O)c1ccc(F)cc1,0.0,-8.3,19.5,-6.0,1.0
COc1cccc(OC)c1C(=O)Nc1cc(C)nn1-c1nc2ccccc2[nH]1,-0.4,0.9,77.2*,-3.4,x
O=C(CCc1nc2ccccc2c(=O)[nH]1)NCc1ccco1,-0.1,4.2,76.0*,x,-3.2
COc1ccc2c(c1)[C@H]1[C@H](CO2)[C@H](c2ccccc2)[C@]2(C)C(=O)Nc3ccc(Cl)cc3C(=O)N12,0.3,40.0*,-5.7,-3.7,0.9
O=C(CN1C(=O)CCC1=O)Nc1nc(-c2ccc3ccccc3c2)cs1,0.2,0.9,-4.4,-9.6,-2.6
C[C@H](CO)N1C[C@H](C)[C@@H](CN(C)C(=O)Nc2ccc(F)cc2)Oc2ccc(NC(=O)c3ccncc3)cc2CC1=O,x,x,x,x,8.3
COc1ccc(C2Nc3ccccc3NC3=C2C(=O)CC(C)(C)C3)cc1OC (configuration not stated),0.1,4.4,7.0,-3.9,-2.9
Cc1ccc(C(=O)OCc2nnc(-c3ccccc3)o2)s1,-0.1,1.4,-4.4,-8.6,-12.0
COc1ccc(NC(=O)c2cc3c(-c4ccc(OC)c(OC)c4)nn(C)c3s2)cc1OC,-0.2,-6.3,61.9*,-9.0,6.3
CC1CCN(S(=O)(=O)c2ccc(C(=O)Nc3nnc(-c4ccncc4)o3)cc2)CC1,0.5,4.7,11.0,30.1,x
CCOC(=O)/C(C#N)=N/Nc1c(C)n(C)n(-c2ccccc2)c1=O,0.2,1.8,6.1,10.9,x
O=C(NCCCn1ccnc1)Nc1cccc(Cl)c1,-0.3,0.0,-4.1,13.1,60.9*
C[n+]1c2cc(N)ccc2cc2ccc(N)cc21,0.2,-13.9,-38.2,i,27.6*!
COc1ccc(C=NNC(=O)c2ccccc2NS(=O)(=O)c2cccs2)cc1O,-0.1,-1.3,6.5,9.5,3.8
Cc1cc(NC(=O)c2ccccc2)n(-c2nc3ccccc3[nH]2)n1,0.0,3.7,0.7,16.2,-3.5
O=C1OCCN1C(=O)[C@H]1[C@H](c2ccc([N+](=O)[O-])cc2)C(c2ccc(F)cc2)=NN1c1ccccc1,-0.1,1.6,33.7,4.8,-3.3
COc1ccc(CCNc2c3ccccc3nc3ccccc23)cc1OC,0.3,84.5*,-3.2,-1.9,-12.7
C[C@H](CO)N1C[C@H](C)[C@@H](CN(C)C(=O)Nc2ccccc2)Oc2ccc(NC(=O)Nc3ccccc3)cc2CC1=O,x,x,x,x,9.7
O=C1OCCN1C(=O)[C@H]1[C@H](c2ccc([N+](=O)[O-])cc2)C(c2ccc(F)cc2)=NN1c1ccc(Br)cc1,-0.1,3.7,51.5*,-0.1,11.6
Oc1ccc(Cl)cc1N=Nc1ccccc1,-0.1,2.0,1.2,-3.6,-2.8
CC(=O)c1ccc(-c2[nH]c3ccccc3c2CCN2C(=O)c3ccccc3C2=O)cc1,-0.3,1.2,65.4*,x,-2.4
COc1cc(CCC(=O)OCn2nnc3ccccc3c2=O)cc(OC)c1OC,-0.1,-0.4,6.3,58.5*,8.8
SMILES,aDG glyco up,Glyco luc inh,Cardio protect,Vif inh,ARNT-TACC3 inh
C[C@@H]1CN([C@H](C)CO)C(=O)c2cc(/C=C/c3ccccc3)cnc2O[C@H]1CN(C)Cc1ccccc1,x,x,x,x,1.0
CCOC(=O)c1c2c3c(c(Cl)ccc3[nH]c1=O)C(=O)c1ccccc1-2,0.9,2.1,60.2*,12.8,7.8
CSc1ccc2c(c1)N(CCC1CCCCN1C)c1ccccc1S2 (configuration not stated),0.3,6.9,-15.7,-3.6,57.7*!
Cc1noc(C)c1NC(=O)N[C@@H]1C=C[C@@H](CC(=O)Nc2ccc(-c3ccccc3)cc2)O[C@H]1CO,x,x,x,x,35.7
O=C(C[C@@H]1CC[C@H]2[C@@H](COC[C@@H](O)CN2Cc2cccc(-c3ccncc3)c2)O1)N1CCOCC1,x,x,x,x,-5.7
c1ccc(-c2nc3ccccc3[nH]2)cc1,0.0,-3.7,-27.7,-6.1,-2.0
O=c1c2c(-c3ccccc3)csc2ncn1/N=C/c1cccc([N+](=O)[O-])c1O,-0.1,-0.7,30.9,-10.5,72.5*
COc1cc2c(cc1OC)-c1cc(NC3CC3)nc(=O)n1CC2,-0.1,6.7,-6.3,-0.5,53.1*
Cc1nn(-c2ccccc2)c(C)c1/C=N/NC(=O)c1cc(C(C)(C)C)[nH]n1,0.3,6.0,54.2*,-11.2,3.1
O=C(Nc1nc(-c2ccccn2)cs1)c1cc2ccccc2o1,0.1,-4.6,10.8,12.2,65.8*
Cc1noc(C)c1NC(=O)N(C)C[C@@H]1Oc2ccc(NC(=O)C3CC3)cc2CC(=O)N([C@H](C)CO)C[C@@H]1C,x,x,x,x,-8.6
CO[C@@H](CN(C)Cc1cc(F)ccc1F)[C@@H](C)CN([C@@H](C)CO)S(=O)(=O)c1ccc(C)cc1,x,x,x,x,-2.1
Cc1cc(C(=O)Nc2c(C)cccc2C)n(-c2ccccc2)n1,0.1,3.1,1.8,-0.9,-16.4
O=C(NCCCn1ccnc1)/C(=C\c1ccco1)NC(=O)c1ccco1,0.0,1.0,2.4,0.7,57.4*
O=C(C[C@@H]1CC[C@H]2[C@@H](COC[C@@H](O)CN2C(=O)c2cnccn2)O1)NCc1ccc(Oc2ccccc2)cc1,x,x,x,x,0.6
COc1cc(OC)cc(-c2sc3ccc(OC)cc3c2-c2ccc(OCCN3CCOCC3)cc2)c1,-0.3,-3.4,1.5,61.1*,1.2
N#Cc1c(-c2cccnc2)cc(-c2ccccc2)nc1N,0.6,10.9,-1.4,3.6,x
Cc1cc(N2CCCC2=O)cc(C)c1S(=O)(=O)NCCOc1ccc(C(C)(C)C)cc1,11.2*,-6.5,-17.9,-14.5,x
Cc1cc2ccccn2c1C(=O)c1ccc(Cl)c([N+](=O)[O-])c1,0.5,-2.8,-13.1,-6.1,20.9
Cc1ccc(C(=O)N2CCN(Cc3nc4sc5c(c4c(=O)[nH]3)CCCC5)CC2)cc1,0.2,6.3,4.8,26.5,-6.4
OCc1ccc(O)c2ncccc12,0.6,-12.0,10.3,29.5,70.7*
Cc1ccccc1C(=O)/C(C#N)=N/Nc1c(C)n(C)n(-c2ccccc2)c1=O,0.9,-9.3,64.3*,-7.9,56.7*
